Structures can show the parent of a compound that is named as a salt.

The experiment relates to replication-induced senescent mouse newborn dermal fibroblasts (NBF). Briefly: relative cell viability of senescent cells (fraction); higher = less killing of senescent cells. The note with it: 1 µM; 3 days. The method, then:
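Replication-induced senescent newborn mouse skin fibroblasts (NBFs) in 24-well plates were treated with a Selleck FDA-approved drug library at 1 µM for 3 days.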
In turn, `Cn1cnc([N+](=O)[O-])c1Sc1ncnc2[nH]cnc12` [Azathioprine] came in with a relative cell viability of 0.986.

In the case of `COc1ccc(CC2c3cc(OC)c(OC)cc3CC[N+]2(C)CCC(=O)OCCCCCOC(=O)CC[N+]2(C)CCc3cc(OC)c(OC)cc3C2Cc2ccc(OC)c(OC)c2)cc1OC` (stereo not drawn) [Atracurium Besylate], the relative cell viability stood at 1.07. As for `CCc1cc(C(N)=S)ccn1` [Ethionamide], the figure is 0.932; as for `Nc1nc2c(ncn2COC(CO)CO)c(=O)[nH]1` [Ganciclovir], 0.995; as for `CNS(=O)(=O)CCc1ccc2[nH]cc(C3CCN(C)CC3)c2c1` [Naratriptan HCl], 1.14. `CC(C)(C)c1cc(C(C)(C)C)c(NC(=O)c2c[nH]c3ccccc3c2=O)cc1O` [Ivacaftor (VX-770)] displayed a relative cell viability of 0.533. As for `CC[C@H]1OC(=O)[C@H](C)[C@@H](O[C@H]2C[C@@](C)(OC)[C@@H](O)[C@H](C)O2)[C@H](C)[C@@H](O[C@@H]2O[C@H](C)C[C@H](N(C)C)[C@H]2O)[C@](C)(O)C[C@@H](C)CN(C)[C@H](C)[C@@H](O)[C@]1(C)O` [Azithromycin], the figure is 0.879. The compound `CC(=O)[C@H]1CC[C@H]2[C@@H]3CCC4=CC(=O)CC[C@]4(C)[C@H]3CC[C@]12C` [Progesterone] returned a relative cell viability of 0.968.
